This note sets out measurements from PubChem BioAssay AID1220 (Sanford-Burnham Center for Chemical Genomics, 2008).

Among all 190,000 compounds or so, about 1,300 (0.68%) were called active. No stated cut-off is given here; in the data, active means inhibition above about 50%; inactive means the rest. Only a selection was taken, and actives are over-represented in it overall.

The inhibition is the relative decrease from the control value, in per cent.

Sequence of Mannose-6-phosphate isomerase (Homo sapiens) (P34949 whole entry, looked up): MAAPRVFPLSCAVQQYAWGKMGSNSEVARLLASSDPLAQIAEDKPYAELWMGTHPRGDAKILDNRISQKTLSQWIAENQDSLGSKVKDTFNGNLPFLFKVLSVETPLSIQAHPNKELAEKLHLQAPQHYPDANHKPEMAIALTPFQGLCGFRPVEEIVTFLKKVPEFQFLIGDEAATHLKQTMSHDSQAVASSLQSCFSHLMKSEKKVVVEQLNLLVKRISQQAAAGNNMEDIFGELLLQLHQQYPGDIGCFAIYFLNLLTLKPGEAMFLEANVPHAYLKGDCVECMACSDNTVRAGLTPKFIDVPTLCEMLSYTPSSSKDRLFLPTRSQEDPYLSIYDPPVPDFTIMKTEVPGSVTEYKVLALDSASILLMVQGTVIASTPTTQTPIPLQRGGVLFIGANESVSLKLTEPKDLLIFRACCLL

The test has as its target Mannose-6-phosphate isomerase (Homo sapiens) (UniProt P34949). Description: human PMI inhibitors, high substrate, primary screen, biochemical, fluorescence intensity, high mannose 6-phosphate (AID 1220). The following applies: recombinant PMI enzyme, coupled fluorescence intensity; at 20 µM; stronger effect = higher value.
As to `N#C/C(=C\c1ccc(-c2ccccc2[N+](=O)[O-])o1)C(=O)Nc1nc(-c2cccs2)cs1`, the inhibition was 53.1% (active). As for `CCCc1nc(N)c(C#N)c(N)c1C#N`, the figure is 3.2% (inactive); as for `COc1ccc(NC(=O)c2cc(OC)c(OC)c(OC)c2)cn1`, 8.4% (inactive); as for `COC(=O)c1ccccc1NC1OC(=O)c2ccccc21` (centres undefined), 8.6% (inactive). To `CCOc1ccc(N=C(C)c2ccccc2O)cc1` belongs 55.9% (active); to `Cc1ccc(-n2ncc(C#N)c2/N=C/N2CCOCC2)cc1`, 14.1% (inactive).

Take `CCOc1ccc(NC(=O)c2ccccc2O)cc1`: the inhibition was -0.8% (inactive). To `O=C1CCCC(O)=C1C=NCc1ccccc1` belongs -2.2% (inactive). To `CCOC(=O)c1cc(CC)sc1NC(=O)CC1Sc2ccc(C(F)(F)F)cc2NC1=O` (centres undefined) belongs -5.2% (inactive); to `CCCCN1C(=O)C(O)=C(C(C)=O)C1c1ccccc1` (centres undefined), -7.7% (inactive); to `Cc1nc(SCC2(C)CC2(Cl)Cl)n[nH]1` (centres undefined), -3.1% (inactive). With `CCOC(=O)N1CCN(C(=O)C2CCN(Cc3nc(-c4ccccc4C)oc3C)CC2)CC1`, the inhibition is -4.9% (inactive). To `CCc1ccc(S(=O)(=O)/N=C2/C=C(Sc3ncn[nH]3)C(=O)c3ccccc32)cc1` belongs 90.6% (active); to `COc1ccc(C(C)C)cc1S(=O)(=O)N1CCN(c2ccccc2)CC1`, 6.8% (inactive); to `CCN(CC)c1ccc(/C=N/N2CCN(Cc3ccccc3)CC2)c(O)c1`, 53% (active). As for `Oc1ccc(CN2CCc3ccccc3C2)c2cccnc12`, the figure is 47.9% (inactive); as for `CCOc1cc(C2CC(=O)N3CN(C4CCCCC4)CSC3=C2C#N)ccc1O` (centres undefined), 49% (inactive); as for `O=c1c2ccccc2c2ccccc2c(=O)n1-c1ccccc1`, -1.1% (inactive). As for `COc1ccccc1C(=O)OCC(=O)Nc1ccc(Cl)cn1`, the figure is 6.1% (inactive).

`S=C(NCc1ccc2c(c1)OCO2)Nc1ccc2nsnc2c1`: the inhibition is 53.7% (active). As for `COc1ccc(NC(=O)Cn2cc(S(=O)(=O)Cc3ccccc3)c3ccccc32)c(OC)c1`, the figure is 16.9% (inactive); as for `CCN(CC)c1ccc(NS(=O)(=O)c2ccc3c(c2)oc(=O)n3C)c(C)c1`, 23.7% (inactive); as for `O=C(N/N=C/c1c(O)ccc2ccccc12)c1cccc(C(F)(F)F)c1`, 8.4% (inactive). To `CCN(CC)C(=O)Cn1cc(S(=O)(=O)CC(=O)Nc2ccc3c(c2)OCCO3)c2ccccc21` belongs 1.2% (inactive); to `CCc1ccc(Oc2cc(C)nc(N)n2)cc1`, -0.3% (inactive); to `O=C1C=C(Nc2ccc(Cl)cc2)CC(c2ccco2)C1` (centres undefined), 5.8% (inactive). To `O=C(CSCc1ccccc1)N/N=C/c1ccc(OCC(=O)N2CCCCC2)cc1` belongs 2% (inactive).

As for `COc1ccc(C2=Nc3cccc4cccc(c34)N2)cc1`, the inhibition was 53.1% (active).

Take `Cc1cc(=O)oc2c(CN(CC(C)C)CC(C)C)c(O)ccc12`: the inhibition was -3.3% (inactive). As for `COCCN(C(=O)CSc1nnc(-c2ccccc2F)n1C)c1c(N)n(Cc2ccccc2)c(=O)[nH]c1=O`, the figure is -3.1% (inactive). Regarding `CCN(CC)c1nc(N)c2c(N)nc3c(c2c1C#N)CC(c1ccccc1)O3` (centres undefined), the inhibition was 31.2% (inactive). To `O=C(CSc1ncccn1)Nn1cnnc1` belongs -0.7% (inactive).

As for `COc1ccc(N2CC(NC(=O)NC(C)(C)C)CC2=O)cc1` (centres undefined), the inhibition was 53.9% (active).

For `Cc1[nH]n(-c2ccccc2)c(=O)c1C(c1ccccc1C(=O)O)c1c(C)[nH]n(-c2ccccc2)c1=O`, the inhibition is -21.9% (inactive). As for `CC(=O)c1ccc(N2CCN(CC(=O)N(CC(C)C)c3c(N)n(CC(C)C)c(=O)[nH]c3=O)CC2)cc1`, the figure is -0.1% (inactive); as for `COc1ccc(N=Cc2sc3ccccc3c2Cl)cc1`, 1.8% (inactive).

For `N#Cc1c2c(c(NCc3cccnc3)n3c1nc1ccccc13)CCC2`, the inhibition was 11.3% (inactive). To `Cc1cccc(C)c1OCC(=O)Nc1nnc(C2CCCO2)s1` (centres undefined) belongs 53.1% (active). As for `Oc1c(C(Nc2nc3ccccc3s2)c2ccco2)ccc2cccnc12` (centres undefined), the figure is 34.8% (inactive); as for `CCOc1cc(N2CCOCC2)c(OCC)cc1NC(=O)c1ccc(OC(C)C)cc1`, 19.1% (inactive); as for `Cc1cc2cc(NC(=O)c3ccco3)ccc2[nH]1`, 10.8% (inactive). In the case of `CCCN(CCC)CCNC(=O)CCC(=O)Nc1ccc2nc(N3CCN(C)CC3)cc(C)c2c1`, the inhibition was 42.5% (inactive). `COc1ccc(-n2c(N)c(C#N)c3ccc([N+](=O)[O-])cc3c2=O)cc1`: the inhibition was 52.3% (active).

As to `Nc1ccc(Nc2ccccc2N)cc1`, the inhibition was 52.9% (active). To `O=c1[nH]c2cc3c(cc2cc1CN(Cc1nnnn1CC1CCCO1)C1CCCCC1)OCO3` (centres undefined) belongs 5.5% (inactive). To `CCOC(=O)c1cc2c(ccn2C)n1CC(=O)N(C)C` belongs 44.7% (inactive).

With `CCOC(=O)c1cccc(-c2ccc(C=O)o2)c1`, the inhibition was 7.1% (inactive). As for `COc1ccc(/C=N\NC(=O)c2cccc(Br)c2)c(OC)c1`, the figure is 3% (inactive). To `COc1ccc2c(c1)CC/C(=C\c1ccc(OC)c(Cn3cccn3)c1)C2=O` belongs 21.7% (inactive). As for `NS(=O)(=O)c1ccc(NC(=S)NCc2ccc3c(c2)OCO3)cc1`, the figure is 17.1% (inactive).

For the compound `COc1cc(CN2CCC(C(=O)NC3CCCC3)CC2)cc(Br)c1O`, the inhibition is 14.6% (inactive). Take `COc1cccc(OC)c1C(=O)Oc1ccc2c(c1)O/C(=C\c1ccncc1)C2=O`: the inhibition was 7.7% (inactive).

`Cc1onc(-c2c(F)cccc2Cl)c1C(=O)OCC(=O)Nc1c(C)n(C)n(-c2ccccc2)c1=O`: the inhibition is -18.7% (inactive). To `N#CC1=C(N)C(C#N)(C#N)C(c2cccnc2)C2CC(c3ccccc3)CC=C12` (centres undefined) belongs 47.2% (inactive); to `COCCNC(=O)/C(C#N)=C/c1ccc(-c2ccc(OC)cc2[N+](=O)[O-])o1`, 42.2% (inactive); to `Cc1cccc(C)c1-n1cccc1/C=C1\SC(=S)N(c2cccc(C(=O)O)c2)C1=O`, 3% (inactive). `O=C(CN1CCN(Cc2ccccc2)CC1)N1CCCc2c1c(=O)oc1ccc(O)cc21`: the inhibition was 3.1% (inactive). To `COc1cc(CN2CCC(C(=O)N3CCN(c4ccccc4F)CC3)CC2)ccc1O` belongs 13.4% (inactive); to `Clc1cccc(Cl)c1Cn1cnc2c(N3CCCCCC3)ncnc21`, 14.8% (inactive). With `CC(=O)C1=C(C)OC(N)=C(C#N)C1c1cccnc1` (centres undefined), the inhibition is 42.6% (inactive). To `CCN(CC)c1ccc(C=Nc2ccc(C)cc2)c(O)c1` belongs 57% (active); to `COC(=O)C1=C(C)NC(=O)NC1c1ccc([N+](=O)[O-])o1` (centres undefined), 10.9% (inactive); to `O=C1C=C(NCc2ccccc2)c2ccccc2C1=O`, 7.9% (inactive). To `Cc1c(Cl)c(C(=O)Nc2nc3ccccc3n2CCN2CCCCC2)nn1C` belongs 55.1% (active); to `Nc1ccc(-c2ccc(N)c([N+](=O)[O-])c2)cc1[N+](=O)[O-]`, -2.3% (inactive); to `COc1cccc(C(=O)NC(=S)Nc2ccc3oc(=O)ccc3c2)c1`, 4.1% (inactive).

Regarding `CC(C)c1ccc(/C=N/Nc2cc(N3CCOCC3)nc(N3CCOCC3)n2)cc1`, the inhibition is 68.6% (active).

Consider `CCOCCCNC(=O)c1cn(CC(C)C)c(=O)c2cc(OC)c(OC)cc12`, for which the inhibition was 22.8% (inactive). As for `O=C(Cc1ccc(Cl)c(Cl)c1)Nc1cccc2ncccc12`, the inhibition was 8.6% (inactive). To `Cc1ccc(/C=C/C(=O)OCC(=O)N2CC(=O)Nc3ccccc32)o1` belongs 55.2% (active).

`CC1=CC(=O)C=C(C)C1=NOc1ccc([N+](=O)[O-])cc1`: the inhibition was 53.2% (active). `COc1ccccc1NC(=O)CN1CCN(c2ccccn2)CC1`: the inhibition was -9% (inactive). `CC(C)C1C(C#N)=C(N)Oc2n[nH]c(-c3ccccc3)c21` (centres undefined): the inhibition is 9% (inactive). To `N#CC1=C2SCN(c3ccc(F)cc3)CN2C(=O)CC1c1cccc(F)c1` (centres undefined) belongs 14.8% (inactive). Turning to `CCn1c(-c2ccccc2Cl)nn(CC(=O)Nc2cc(Cl)ccc2Cl)c1=S`, the inhibition is 4.7% (inactive).

On to `CC(C)C(=O)NC(NC(=O)C(C)C)c1ccc([N+](=O)[O-])cc1`, for which the inhibition was -13.1% (inactive).

As for `Cc1sc(/N=C/c2c(O)ccc3ccccc23)c(C#N)c1C`, the inhibition is -3.6% (inactive). As for `Cc1ccccc1Nc1ncccc1C(=O)N1CCOCC1`, the figure is -9.3% (inactive); as for `COc1ccc(N2CCN(c3nc4ccccn4c(=O)c3C=O)CC2)cc1`, 42.4% (inactive). As for `COc1ccc(O)c(CNc2ccccc2F)c1`, the figure is 17.2% (inactive); as for `CCc1ccc(C2C(C#N)=C(N)OC3=C2C(=O)CCC3)s1` (centres undefined), 6.1% (inactive); as for `COCCNC(=O)c1c(N)n(-c2ccccc2)c2nc3ccccc3nc12`, 55.1% (active). As for `Cc1cc(Cl)ccc1Oc1ccc(C(N)=O)cc1[N+](=O)[O-]`, the figure is 5.8% (inactive); as for `CCCOc1ccc(N2C(=O)CC(N3CCC(O)(c4cccc(C(F)(F)F)c4)CC3)C2=O)cc1` (centres undefined), 7.5% (inactive); as for `Oc1ccc(/C=N/NC(=S)Nc2cccnc2)cc1O`, 6.3% (inactive). Consider `CCc1cccc(NC(=O)CS(=O)Cc2nc(-c3ccc(C)cc3)oc2C)c1` (centres undefined), for which the inhibition was 6.8% (inactive).

With `Cc1cc(C(=O)COc2cccnc2[N+](=O)[O-])c(C)n1Cc1cccs1`, the inhibition was 64.4% (active). As for `O=C(CNc1cccc2ccccc12)N/N=C/c1ccc([N+](=O)[O-])o1`, the figure is 60.4% (active). As for `CN(C)c1ccc(N=Cc2nc(-c3ccccc3)oc2O)cc1`, the figure is 31% (inactive); as for `Cc1cc(C)c(C(=O)COc2cccnc2[N+](=O)[O-])cc1C`, 24.3% (inactive). To `Cn1nc(-c2ccc(C(=O)O)cc2)c2ccccc2c1=O` belongs -4.7% (inactive).

Consider `COc1ccc(S(=O)(=O)/N=C2/C=CC(=O)C(C)=C2C)cc1`, for which the inhibition was 43.8% (inactive). For `Cc1ccc(C)c2nc3sc(C(=O)N4CCOCC4)c(N)c3cc12`, the inhibition was 2.2% (inactive). To `N=C(N)Cc1ccccc1Sc1ccccc1` belongs -7.9% (inactive). To `CCOC(=O)C1=C(C)NC(C)=C(C(=O)OCC)C1C(=O)OCC(N)=O` belongs -7.6% (inactive); to `Cc1sc2cc3c(c(C(=O)c4ccccc4)[n+]2c1C)-c1cccc2cccc-3c12`, -1.5% (inactive).

Consider `C=CCn1c(=N)c(C(=O)OCC)cc2c(=O)n3cc(C)ccc3nc21`, for which the inhibition is -2.4% (inactive). As for `CCOC(=O)c1sc(-c2ccc(OC)cc2)cc1NC(C)=O`, the figure is -4.9% (inactive). To `Cc1ccc2[nH]c(=O)c(C(c3nnnn3C3CCCC3)N3CCCc4ccccc43)cc2c1` (centres undefined) belongs 61.4% (active).
